The values below come from publication PMC7862700, “An all-to-all approach to the identification of sequence-specific readers for epigenetic DNA modifications on cytosine”.

Common to all, as to test: DAPPL (digital affinity profiling via proximity ligation, sequencing); 10 mM Tris-HCl pH 7.5, 50 mM NaCl, 1 mM DTT, 4% glycerol, room temperature, 30 min; GST-TFs on glutathione beads, 16-mer random dsDNA library, 0.1% formaldehyde crosslink after washing; high values mean tight binding
Assay [1] concerns the target T1, FEV (Homo sapiens, UniProt Q99581 1-238).
T1 sequence: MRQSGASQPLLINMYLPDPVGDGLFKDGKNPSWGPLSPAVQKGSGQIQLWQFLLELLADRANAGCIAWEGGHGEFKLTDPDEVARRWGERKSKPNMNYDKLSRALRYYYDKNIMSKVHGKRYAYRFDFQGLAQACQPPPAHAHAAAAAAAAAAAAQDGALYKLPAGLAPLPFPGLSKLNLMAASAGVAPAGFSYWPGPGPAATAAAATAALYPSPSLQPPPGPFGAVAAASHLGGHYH
The note with it: protein: recombinant; tags: N-terminal GST; dsDNA, one strand shown. A digest of the protocol: (§1)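 Human transcription factors were made in yeast as GST fusions, captured on glutathione beads and barcoded with DNA. With a tag-only sample included, the pool was incubated with 200 nmole of a random double-stranded 16-mer DNA library in Tris/NaCl/DTT/glycerol buffer at room temperature for 30 min, then crosslinked with 0.1% formaldehyde after washing, ligated by proximity, amplified and sequenced. For binding signal, each hexamer's read frequency for a factor is divided by its frequency for the tag-only sample.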

Assay [2] has as its target ETV5 (Homo sapiens, UniProt P41161 1-510). The note with it: protein: recombinant; tags: N-terminal GST; dsDNA, one strand shown. A digest of the protocol:
as §1

Assay [3] concerns the target HSF1 (Homo sapiens, UniProt Q00613 1-529). The settings on record: protein: recombinant; tags: N-terminal GST; chain copies: 3; dsDNA, one strand shown. A digest of the protocol:
as §1

In assay [4] the target is T2, SPIC (Homo sapiens, UniProt Q8N5J4 1-248).
T2 sequence: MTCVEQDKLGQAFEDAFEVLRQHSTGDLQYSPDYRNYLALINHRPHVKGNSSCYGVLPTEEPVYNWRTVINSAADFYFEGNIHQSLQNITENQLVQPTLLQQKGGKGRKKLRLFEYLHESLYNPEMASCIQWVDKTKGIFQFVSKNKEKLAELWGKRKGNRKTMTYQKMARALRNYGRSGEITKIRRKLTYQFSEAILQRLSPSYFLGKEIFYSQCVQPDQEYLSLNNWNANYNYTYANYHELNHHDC
The note with it: protein: recombinant; tags: N-terminal GST; dsDNA, one strand shown. A digest of the protocol:
as §1

Assay [5] has as its target ELF4 (Homo sapiens, UniProt Q99607 1-663). The note with it: protein: recombinant; tags: N-terminal GST; dsDNA, one strand shown. A digest of the protocol:
as §1

Assay [6] addresses T3, ELK4 (Homo sapiens, UniProt P28324-2 1-405).
T3 sequence: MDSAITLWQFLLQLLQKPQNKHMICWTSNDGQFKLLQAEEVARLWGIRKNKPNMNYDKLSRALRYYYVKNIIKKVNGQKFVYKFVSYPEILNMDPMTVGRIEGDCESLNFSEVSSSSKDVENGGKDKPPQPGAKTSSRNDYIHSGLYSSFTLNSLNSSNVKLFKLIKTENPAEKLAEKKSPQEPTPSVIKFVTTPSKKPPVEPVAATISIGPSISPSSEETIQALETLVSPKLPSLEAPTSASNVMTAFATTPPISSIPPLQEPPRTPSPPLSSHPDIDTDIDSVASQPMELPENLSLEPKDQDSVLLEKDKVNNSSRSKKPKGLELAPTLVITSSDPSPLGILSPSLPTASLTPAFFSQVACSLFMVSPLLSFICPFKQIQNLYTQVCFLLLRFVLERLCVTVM
The note with it: protein: recombinant; tags: N-terminal GST; dsDNA, one strand shown. A digest of the protocol:
as §1

The target of assay [7] is T4, ETV2 (Homo sapiens, UniProt O00321 1-342).
T4 sequence: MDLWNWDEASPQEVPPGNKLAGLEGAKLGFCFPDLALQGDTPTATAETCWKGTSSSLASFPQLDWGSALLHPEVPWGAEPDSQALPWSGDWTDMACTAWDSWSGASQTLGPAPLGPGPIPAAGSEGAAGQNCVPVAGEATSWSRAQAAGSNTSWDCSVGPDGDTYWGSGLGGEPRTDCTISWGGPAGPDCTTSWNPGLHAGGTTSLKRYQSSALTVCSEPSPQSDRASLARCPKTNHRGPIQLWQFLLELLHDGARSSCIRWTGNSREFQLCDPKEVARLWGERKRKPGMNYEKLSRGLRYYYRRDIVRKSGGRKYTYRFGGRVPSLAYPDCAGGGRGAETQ
The note with it: protein: recombinant; tags: N-terminal GST; dsDNA, one strand shown. A digest of the protocol:
as §1

Assay [8] deals with T5, ELF3 (Homo sapiens, UniProt P78545 1-371).
T5 sequence: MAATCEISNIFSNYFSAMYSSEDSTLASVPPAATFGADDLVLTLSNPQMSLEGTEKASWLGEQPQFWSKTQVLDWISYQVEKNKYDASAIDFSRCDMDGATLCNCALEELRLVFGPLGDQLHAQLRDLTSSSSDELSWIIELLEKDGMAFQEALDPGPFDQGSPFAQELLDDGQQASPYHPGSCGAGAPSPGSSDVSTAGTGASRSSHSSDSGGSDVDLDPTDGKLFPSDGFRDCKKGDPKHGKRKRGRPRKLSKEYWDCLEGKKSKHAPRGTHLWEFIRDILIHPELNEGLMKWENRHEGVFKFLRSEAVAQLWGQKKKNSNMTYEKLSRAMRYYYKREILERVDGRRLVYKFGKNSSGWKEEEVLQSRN
The note with it: protein: recombinant; tags: N-terminal GST; dsDNA, one strand shown. A digest of the protocol: as §1

The target in assay [9] is CRX (Homo sapiens, UniProt O43186 1-299). The note with it: protein: recombinant; tags: N-terminal GST; dsDNA, one strand shown. A digest of the protocol:
as §1

Assay [10] has as its target ETV1 (Homo sapiens, UniProt P50549 1-477). The note with it: protein: recombinant; tags: N-terminal GST; dsDNA, one strand shown. A digest of the protocol:
as §1

ELF4, sequence (Q99607 whole entry): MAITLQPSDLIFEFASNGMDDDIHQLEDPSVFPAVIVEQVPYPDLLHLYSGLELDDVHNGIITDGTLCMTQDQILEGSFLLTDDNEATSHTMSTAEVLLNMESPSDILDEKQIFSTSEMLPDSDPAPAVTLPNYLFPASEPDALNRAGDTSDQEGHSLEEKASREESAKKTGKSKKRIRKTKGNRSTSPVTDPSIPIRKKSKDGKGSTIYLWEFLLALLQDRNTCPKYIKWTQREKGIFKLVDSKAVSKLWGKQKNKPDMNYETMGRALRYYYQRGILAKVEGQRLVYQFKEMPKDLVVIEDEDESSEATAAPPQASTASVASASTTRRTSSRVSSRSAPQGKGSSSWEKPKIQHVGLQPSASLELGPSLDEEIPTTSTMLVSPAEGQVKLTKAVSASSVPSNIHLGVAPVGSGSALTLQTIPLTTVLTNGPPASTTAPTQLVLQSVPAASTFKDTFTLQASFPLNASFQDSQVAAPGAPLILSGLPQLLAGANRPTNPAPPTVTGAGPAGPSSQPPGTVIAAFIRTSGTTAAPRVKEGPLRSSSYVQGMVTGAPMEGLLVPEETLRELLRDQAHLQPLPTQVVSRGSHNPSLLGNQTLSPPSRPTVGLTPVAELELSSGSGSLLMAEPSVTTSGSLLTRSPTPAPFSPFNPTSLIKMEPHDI
HSF1, sequence (Q00613 whole entry): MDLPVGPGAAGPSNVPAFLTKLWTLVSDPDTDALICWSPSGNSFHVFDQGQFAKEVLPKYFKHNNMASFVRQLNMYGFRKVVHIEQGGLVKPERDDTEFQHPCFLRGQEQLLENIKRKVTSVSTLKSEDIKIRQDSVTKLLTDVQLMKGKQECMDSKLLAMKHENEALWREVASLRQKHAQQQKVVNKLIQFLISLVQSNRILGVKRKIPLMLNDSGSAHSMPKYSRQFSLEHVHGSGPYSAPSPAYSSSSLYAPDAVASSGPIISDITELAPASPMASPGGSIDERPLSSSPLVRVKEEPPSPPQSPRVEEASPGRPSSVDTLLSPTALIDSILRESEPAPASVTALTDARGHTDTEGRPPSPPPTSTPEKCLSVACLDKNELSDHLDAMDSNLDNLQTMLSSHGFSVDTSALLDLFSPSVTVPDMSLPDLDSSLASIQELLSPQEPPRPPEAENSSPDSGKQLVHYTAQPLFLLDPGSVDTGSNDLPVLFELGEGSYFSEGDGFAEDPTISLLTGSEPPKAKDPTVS
CRX, sequence (O43186 whole entry): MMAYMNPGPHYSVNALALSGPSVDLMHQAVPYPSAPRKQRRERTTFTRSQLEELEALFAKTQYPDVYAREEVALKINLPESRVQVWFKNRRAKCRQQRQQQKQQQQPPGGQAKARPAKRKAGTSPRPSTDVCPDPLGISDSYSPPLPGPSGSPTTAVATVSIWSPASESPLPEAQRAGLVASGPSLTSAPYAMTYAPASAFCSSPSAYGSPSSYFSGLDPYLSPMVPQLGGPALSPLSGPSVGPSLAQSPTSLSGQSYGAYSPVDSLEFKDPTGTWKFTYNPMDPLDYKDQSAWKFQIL
ETV5, sequence (P41161 whole entry): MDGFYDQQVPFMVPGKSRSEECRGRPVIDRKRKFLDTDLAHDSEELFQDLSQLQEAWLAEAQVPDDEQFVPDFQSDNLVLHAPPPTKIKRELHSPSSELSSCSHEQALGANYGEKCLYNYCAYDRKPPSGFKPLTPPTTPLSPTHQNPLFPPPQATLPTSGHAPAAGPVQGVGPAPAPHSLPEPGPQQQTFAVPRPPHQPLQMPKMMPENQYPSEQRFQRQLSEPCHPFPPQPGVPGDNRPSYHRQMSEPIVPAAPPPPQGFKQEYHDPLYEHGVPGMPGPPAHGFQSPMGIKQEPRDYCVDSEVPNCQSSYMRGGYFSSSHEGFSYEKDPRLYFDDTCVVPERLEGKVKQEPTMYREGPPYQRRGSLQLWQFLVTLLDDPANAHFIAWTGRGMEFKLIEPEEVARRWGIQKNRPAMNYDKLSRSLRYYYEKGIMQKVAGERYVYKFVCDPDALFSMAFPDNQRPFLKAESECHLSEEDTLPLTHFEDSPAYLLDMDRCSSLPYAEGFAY
ETV1, sequence (P50549 whole entry): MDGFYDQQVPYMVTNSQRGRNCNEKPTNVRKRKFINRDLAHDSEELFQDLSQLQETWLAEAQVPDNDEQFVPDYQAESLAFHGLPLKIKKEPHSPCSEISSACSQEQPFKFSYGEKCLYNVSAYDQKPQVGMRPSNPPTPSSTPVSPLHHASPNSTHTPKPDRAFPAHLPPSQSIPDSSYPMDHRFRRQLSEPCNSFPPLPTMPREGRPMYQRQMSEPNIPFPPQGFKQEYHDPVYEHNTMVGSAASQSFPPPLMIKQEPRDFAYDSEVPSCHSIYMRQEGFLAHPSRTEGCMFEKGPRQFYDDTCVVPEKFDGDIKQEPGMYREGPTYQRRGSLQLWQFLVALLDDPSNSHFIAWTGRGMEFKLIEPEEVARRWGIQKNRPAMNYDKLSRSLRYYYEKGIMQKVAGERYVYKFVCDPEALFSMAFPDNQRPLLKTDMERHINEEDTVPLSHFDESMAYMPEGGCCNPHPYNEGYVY

As to GACCTA, the binding signal in assay [1] is 1.17 fold enrichment (6-mer frequency, TF over GST control); in assay [2], 1.2 fold enrichment (6-mer frequency, TF over GST control); in [3], 1.06 fold enrichment (6-mer frequency, TF over GST control); in assay [4], 1.18 fold enrichment (6-mer frequency, TF over GST control); in [5], 1.24 fold enrichment (6-mer frequency, TF over GST control); in assay [6], 1.14 fold enrichment (6-mer frequency, TF over GST control). In addition, the binding signal in assay [7] is 1.26 fold enrichment (6-mer frequency, TF over GST control); in assay [8], 1.06 fold enrichment (6-mer frequency, TF over GST control); in [9] it was 1.07 fold enrichment (6-mer frequency, TF over GST control); in assay [10] it was 1.16 fold enrichment (6-mer frequency, TF over GST control).
Consider TTAAAT, for which the binding signal in assay [1] is 1.16 fold enrichment (6-mer frequency, TF over GST control); in assay [2], 1.2 fold enrichment (6-mer frequency, TF over GST control); in assay [3], 1.85 fold enrichment (6-mer frequency, TF over GST control); in assay [4] it was 1.21 fold enrichment (6-mer frequency, TF over GST control); in [5], 1.14 fold enrichment (6-mer frequency, TF over GST control); in assay [6] it was 1.22 fold enrichment (6-mer frequency, TF over GST control). In addition, the binding signal was 1.25 fold enrichment (6-mer frequency, TF over GST control) in assay [7]; 1.22 fold enrichment (6-mer frequency, TF over GST control) in assay [8]; 2.92 fold enrichment (6-mer frequency, TF over GST control) in assay [9]; 1.16 fold enrichment (6-mer frequency, TF over GST control) in [10].
On to ATAGTT, for which the binding signal in [1] is 1.11 fold enrichment (6-mer frequency, TF over GST control); in assay [2], 1.25 fold enrichment (6-mer frequency, TF over GST control); in assay [3], 1.15 fold enrichment (6-mer frequency, TF over GST control); in assay [4], 1.14 fold enrichment (6-mer frequency, TF over GST control); in assay [5], 1.18 fold enrichment (6-mer frequency, TF over GST control); in assay [6] it was 1.39 fold enrichment (6-mer frequency, TF over GST control). For the same sequence, the binding signal is 1.14 fold enrichment (6-mer frequency, TF over GST control) in assay [7]; 1.29 fold enrichment (6-mer frequency, TF over GST control) in assay [8]; 1.1 fold enrichment (6-mer frequency, TF over GST control) in [9]; 1.11 fold enrichment (6-mer frequency, TF over GST control) in assay [10].
AAGTAG: the binding signal was 1.21 fold enrichment (6-mer frequency, TF over GST control) in assay [1]; 1.25 fold enrichment (6-mer frequency, TF over GST control) in [2]; 1.11 fold enrichment (6-mer frequency, TF over GST control) in [3]; 1.3 fold enrichment (6-mer frequency, TF over GST control) in assay [4]; 1.18 fold enrichment (6-mer frequency, TF over GST control) in assay [5]; 1.06 fold enrichment (6-mer frequency, TF over GST control) in assay [6]. The binding signal is 1.18 fold enrichment (6-mer frequency, TF over GST control) in [7]; 1.31 fold enrichment (6-mer frequency, TF over GST control) in [8]; 1.2 fold enrichment (6-mer frequency, TF over GST control) in [9]; 1.28 fold enrichment (6-mer frequency, TF over GST control) in assay [10].
For the sequence AAGAAC, the binding signal in [1] is 1.19 fold enrichment (6-mer frequency, TF over GST control); in assay [2], 1.16 fold enrichment (6-mer frequency, TF over GST control); in assay [3], 1.63 fold enrichment (6-mer frequency, TF over GST control); in assay [4], 1.24 fold enrichment (6-mer frequency, TF over GST control); in [5], 1.2 fold enrichment (6-mer frequency, TF over GST control); in [6] it was 1.18 fold enrichment (6-mer frequency, TF over GST control). Further, the binding signal in [7] is 1.13 fold enrichment (6-mer frequency, TF over GST control); in assay [8], 1.16 fold enrichment (6-mer frequency, TF over GST control); in [9], 1.28 fold enrichment (6-mer frequency, TF over GST control); in assay [10] it was 1.22 fold enrichment (6-mer frequency, TF over GST control).
With GCTTAG, the binding signal in [1] was 1.08 fold enrichment (6-mer frequency, TF over GST control); in [2], 1.13 fold enrichment (6-mer frequency, TF over GST control); in [3], 1.78 fold enrichment (6-mer frequency, TF over GST control); in [4], 1.12 fold enrichment (6-mer frequency, TF over GST control); in assay [5] it was 1.1 fold enrichment (6-mer frequency, TF over GST control); in assay [6], 1.17 fold enrichment (6-mer frequency, TF over GST control). Moreover, the binding signal is 1.08 fold enrichment (6-mer frequency, TF over GST control) in [7]; 1.09 fold enrichment (6-mer frequency, TF over GST control) in assay [8]; 2.49 fold enrichment (6-mer frequency, TF over GST control) in assay [9]; 1.27 fold enrichment (6-mer frequency, TF over GST control) in assay [10].
Take TAATCG: the binding signal is 1.01 fold enrichment (6-mer frequency, TF over GST control) in [1]; 1.07 fold enrichment (6-mer frequency, TF over GST control) in assay [2]; 1.93 fold enrichment (6-mer frequency, TF over GST control) in assay [3]; 1 fold enrichment (6-mer frequency, TF over GST control) in assay [4]; 1.07 fold enrichment (6-mer frequency, TF over GST control) in [5]; 1.1 fold enrichment (6-mer frequency, TF over GST control) in assay [6]. Also, the binding signal in [7] is 1.04 fold enrichment (6-mer frequency, TF over GST control); in [8] it was 1.07 fold enrichment (6-mer frequency, TF over GST control); in assay [9] it was 2.89 fold enrichment (6-mer frequency, TF over GST control); in assay [10] it was 1.01 fold enrichment (6-mer frequency, TF over GST control).
Consider ATTCTT, for which the binding signal in [1] is 1.4 fold enrichment (6-mer frequency, TF over GST control); in [2] it was 1.4 fold enrichment (6-mer frequency, TF over GST control); in assay [3], 1.99 fold enrichment (6-mer frequency, TF over GST control); in assay [4] it was 1.56 fold enrichment (6-mer frequency, TF over GST control); in [5], 1.47 fold enrichment (6-mer frequency, TF over GST control); in [6], 1.51 fold enrichment (6-mer frequency, TF over GST control). The binding signal is 1.37 fold enrichment (6-mer frequency, TF over GST control) in assay [7]; 1.45 fold enrichment (6-mer frequency, TF over GST control) in assay [8]; 1.77 fold enrichment (6-mer frequency, TF over GST control) in assay [9]; 1.56 fold enrichment (6-mer frequency, TF over GST control) in assay [10].
